Measurements reported in PubChem BioAssay (EPA / NIEHS).
Results filed as inconclusive are left out. Activity calls are given as the source filed them. Rule for the calls: active = hit-call score of the fitted dose curve at least 0.9, where 1 is the maximum; inconclusive = response in the unintended direction; inactive = score below 0.9.

Read-out: Broad substrate specificity ATP-binding cassette transporter ABCG2 (Homo sapiens) (UniProt Q9UNQ0)
Test: CLD_ABCG2_24hr: CellzDirect (CLD) Gene Expression Assay for ABC Transporter (ABCG2) at 24 hours (AID 2283685)
Experimental: CLD_24hr is a cell-based, multiplexed-readout assay that uses hepatocyte, a human liver primary cell, with measurements taken at 24 hours after chemical dosing in a 96-well plate.CLD_ABCG2_24hr is one of 16 assay component(s) measured or calculated from the CLD_24hr assay. It is designed to make measurements of mRNA induction, a form of inducible reporter, as detected with chemiluminescence signals by Quantitative Nuclease Protection Assay (qNPA) technology.Data from the assay component CLD_ABCG2_24hr was analyzed at the endpoint, CLD_ABCG2_24hr, in the positive analysis fitting direction relative to DMSO as the negative control and baseline of activity. Using a type of inducible reporter, gain-of-signal activity can be used to understand changes in the reporter gene as they relate to the gene ABCG2. Furthermore, this assay endpoint can be referred to as a primary readout. To generalize the intended target to other relatable targets, this assay endpoint is annotated to the transporter intended target family, where subfamily is ABC transporter.
Human hepatocyte cultures were treated daily for two consecutive days with fresh dosing solutions containing appropriate concentrations of the 320 ToxCast chemicals (chemical identities were blinded to CellzDirect and other ToxCast collaborators), vehicle control (0.2% DMSO), and positive control inducers as summarized in Table 1. Due to the large number of treatment groups and chemicals examined, the ToxCast chemicals were divided into two groups (spanning two independent cultures of hepatocytes from separate donor preparations (Hu778: ToxCast plates 1 and 2; Hu776: ToxCast plates 3 and 4). Each preparation of human hepatocyte cultures was treated with respective vehicle control, medium only control, set of six positive controls/reference chemicals for the five hepatic receptor pathways, and a subset of eight of the ToxCast chemicals (indoxacarb, pyrithiobac-sodium, norflurazon, cyhalofop-butyl, methomyl, thiram, acetochlor, and propiconazole). These replicate data, coupled with internal replicates designed within the blinded ToxCast chemical library, provided additional data to evaluate interindividual differences between hepatocyte preparations and their potential impact on chemical profiles.Cell morphology and integrity were evaluated using phase-contrast microscopy as an indicator of hepatocyte cell health (Tyson & Green, 1987). Cultures for each treatment group (i.e., media, vehicle [0.2% DMSO], positive control inducers [multiple concentrations], and the ToxCast chemicals [multiple concentrations]) were observed and cell morphology was assessed relative to vehicle control cultures at each harvest time point (0, 6, 24, or 48 h). […] Images were evaluated at the conclusion of the study to assess changes in cell integrity and account for the effects of chemical exposure on uncharacteristic changes in concentration-dependent gene expression profiles. The results from these determinations of apparent cytotoxicity were annotated (yes/no) alongside the corresponding qNPA data for reference.At the conclusion of each treatment period, hepatocyte cultures (96-well) were washed with 1 volume of HBSS, lysed by addition of 25 ul ArrayPlate lysis buffer (HTG, Tucson, AZ), and 70 ul/well of Denaturation Oil, denatured by incubation at 95C for 10 min, and frozen at approximately -70C until analysis by nuclease protection assay (qNPA) (Roberts et al., 2007). For qNPA analysis, cell lysates were thawed at 50C for approximately 30 min, qNPA probes were added, and samples were incubated at 95C for 10 min to begin the detection process by denaturing the target RNA, dissociating the duplexes and secondary structure hybridization. At the conclusion of the hybridization period, S1 nuclease reagent was added to each sample to digest all nonprotected nucleotides at 50C for 60-90 min. […]

Broad substrate specificity ATP-binding cassette transporter ABCG2 (Homo sapiens), sequence (Q9UNQ0 whole entry, looked up): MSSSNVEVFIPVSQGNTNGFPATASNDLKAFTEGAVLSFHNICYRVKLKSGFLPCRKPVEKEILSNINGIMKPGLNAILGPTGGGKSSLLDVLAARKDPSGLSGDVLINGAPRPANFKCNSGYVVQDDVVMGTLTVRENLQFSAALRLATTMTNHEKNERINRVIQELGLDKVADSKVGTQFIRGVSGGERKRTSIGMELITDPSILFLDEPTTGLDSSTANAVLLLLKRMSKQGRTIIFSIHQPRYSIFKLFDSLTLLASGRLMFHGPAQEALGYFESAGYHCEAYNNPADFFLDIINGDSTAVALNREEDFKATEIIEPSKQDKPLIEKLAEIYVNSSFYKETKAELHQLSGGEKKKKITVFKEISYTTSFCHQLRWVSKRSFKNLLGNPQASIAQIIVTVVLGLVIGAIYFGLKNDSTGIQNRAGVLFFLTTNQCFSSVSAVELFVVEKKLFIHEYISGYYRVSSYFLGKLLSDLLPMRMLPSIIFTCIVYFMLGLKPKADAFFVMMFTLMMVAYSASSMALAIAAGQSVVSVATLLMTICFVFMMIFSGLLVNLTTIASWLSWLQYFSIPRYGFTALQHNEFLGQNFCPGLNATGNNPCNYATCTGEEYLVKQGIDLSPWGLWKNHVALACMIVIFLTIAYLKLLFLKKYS

Row | Compound | outcome
1 | CC(C)(c1ccc(O)cc1)c1ccc(O)cc1 | inactive
2 | COC(=O)CSc1cc(N=c2sc(=O)n3n2CCCC3)c(F)cc1Cl | inactive
3 | CCCCCCC(C)OC(=O)COc1nc(F)c(Cl)c(N)c1Cl (stereo not given) | inactive
4 | CCCOC(=O)c1ccc(C(=O)OCCC)nc1 | inactive
5 | CCSC(=O)N(CC(C)C)CC(C)C | inactive
6 | CCCOC(=O)NCCCN(C)C | inactive
7 | S=C(S)NCCNC(=S)S.[Mn+2].[S-]C([S-])=NCCN=C([S-])[S-].[Zn+2] | inactive
8 | CCCCOC(=O)[C@@H](C)Oc1ccc(Oc2ccc(C(F)(F)F)cn2)cc1 | inactive
9 | CCC(C)OC(=O)N1CCCCC1CCO (stereo not given) | inactive
10 | OB(O)O | inactive
11 | CCOC(=O)[C@H](C)Oc1ccc(Oc2nc3ccc(Cl)cc3o2)cc1 | inactive
12 | CCCN(CCC)C(=O)SCC | inactive
13 | CSC(=O)c1cccc2nnsc12 | inactive
14 | COC(=O)c1ccc(I)cc1S(=O)(=O)NC(=O)Nc1nc(C)nc(OC)n1 | inactive
15 | CCCN(CCC)c1c([N+](=O)[O-])cc(C(F)(F)F)c(N)c1[N+](=O)[O-] | inactive
16 | CCOC(=O)C(C)Oc1ccc(Oc2nc3ccc(Cl)cc3o2)cc1 (stereo not given) | inactive
17 | Cc1nn(C)c(Oc2ccccc2)c1C=NOCc1ccc(C(=O)OC(C)(C)C)cc1 | inactive
18 | O=C(O)C1(C(=O)Nc2ccc(Cl)cc2Cl)CC1 | inactive
19 | COCCO | inactive
20 | CCOC(=O)NCCOc1ccc(Oc2ccccc2)cc1 | inactive
21 | O=C(Nc1ccc([N+](=O)[O-])cc1Cl)c1cc(Cl)ccc1O | inactive
22 | C=CCOC(Cn1ccnc1)c1ccc(Cl)cc1Cl (stereo not given) | inactive
23 | CCCCOC(=O)C(C)Oc1ccc(Oc2ccc(C(F)(F)F)cn2)cc1 (stereo not given) | inactive
24 | CCOC(=O)COc1cc(-n2ncc(C(F)(F)F)c(C)c2=O)c(F)cc1Cl | inactive
25 | S=C([S-])NCCNC(=S)[S-].[Mn+2] | inactive
26 | COc1c(Cl)ccc(Cl)c1C(=O)O | inactive
27 | CCC(O)=C1C(=O)CC(C(=O)O)CC1=O (stereo not given) | inactive
28 | CC(C)(C)[C@@H](O)[C@@H](Cc1ccc(Cl)cc1)n1cncn1 | inactive
29 | N#CSCSc1nc2ccccc2s1 | inactive
30 | C#CCOC(=O)[C@@H](C)Oc1ccc(Oc2ncc(Cl)cc2F)cc1 | inactive
